Screening data deposited in PubChem by National Center for Advancing Translational Sciences (NCATS).
IDH1 R132H inh: qHTS for Inhibitors of mutant isocitrate dehydrogenase 1 (IDH1): qHTS; hit rate 0.093% among 390,000; Potency, µM (highest dose often 76.6 µM), without a hit: at the top dose activity change, negative = inhibition, actives largely listed as inhibitors; IDH1-R132H enzyme, NADPH consumption, diaphorase/resazurin fluorescence; further: potency means the concentration at half of the fitted maximal effect; on the % scale 0 is the no-effect control and ±100 the full control effect; nearly all actives have a fitted effect of over 65% in size
Target sequence (O75874 whole entry R132H, stated change not applied): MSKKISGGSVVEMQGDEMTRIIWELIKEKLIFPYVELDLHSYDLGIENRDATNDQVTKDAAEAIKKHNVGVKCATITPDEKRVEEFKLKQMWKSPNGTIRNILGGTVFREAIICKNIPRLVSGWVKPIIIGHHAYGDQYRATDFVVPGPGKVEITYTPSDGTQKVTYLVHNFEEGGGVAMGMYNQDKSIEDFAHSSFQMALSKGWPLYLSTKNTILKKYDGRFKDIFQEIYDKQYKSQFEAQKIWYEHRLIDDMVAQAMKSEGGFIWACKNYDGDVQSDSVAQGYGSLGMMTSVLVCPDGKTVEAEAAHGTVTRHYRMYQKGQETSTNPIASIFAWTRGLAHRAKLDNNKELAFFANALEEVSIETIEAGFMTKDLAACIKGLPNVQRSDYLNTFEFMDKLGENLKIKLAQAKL
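IDH1-R132H (0.5 ug/mL dispensed) in pH 7.5 Tris buffer was preincubated 30 min with compound, then given a substrate mix of 0.016 mM NADPH and 2 mM alpha-KG for 80 min at room temperature; remaining NADPH was read by diaphorase/resazurin fluorescence.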
Nrf2 inh: Nrf2 qHTS screen for inhibitors; AID 504444, 2011; hit rate 2.1% among 360,000; Potency, µM (doses to about 46 µM), inactives show at the highest dose activity change, negative = inhibition, actives largely listed as inhibitors; A549 ARE-Fluc reporter, luciferase luminescence, 18-24 h; further: potency means the concentration at half of the fitted maximal effect; on the % scale 0 is the no-effect control and ±100 the full control effect; nearly all actives have a fitted effect of over 60% in size
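Nrf2 activity is the BugLite luminescence, read 15 min after reagent at room temperature, following CellTiter-Fluor cytotoxicity readout (30 min, 37C). Compound titrations were applied for 18-24 h to 5000 A549 ARE_Fluc cells/well in 5% FBS OPTI-MEM.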
Apoferritin bind: qHTS Assay for Identification of Novel General Anesthetics; hit rate 0.074% among 350,000; AID 485281, 2010; apoferritin/1-aminoanthracene competitive binding, fluorescence; Potency, µM (top dose mostly 77.5 µM), for inactives: at the highest dose activity change, negative = displacement, actives largely listed as inhibitors; Ferritin light chain (Equus caballus), P02791; further: potency means the concentration at half of the fitted maximal effect; on the % scale 0 is the no-effect control and ±100 the full control effect; nearly all actives have a fitted effect of over 20% in size
Target sequence (P02791 2-175 limits assumed): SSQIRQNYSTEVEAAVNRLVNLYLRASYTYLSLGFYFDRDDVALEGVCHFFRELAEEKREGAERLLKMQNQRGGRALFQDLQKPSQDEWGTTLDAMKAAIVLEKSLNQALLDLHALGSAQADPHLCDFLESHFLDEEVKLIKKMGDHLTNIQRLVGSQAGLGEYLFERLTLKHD
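Horse-spleen apoferritin (10 uM) was mixed with 50% saturated 1-aminoanthracene in PBS, exposed to compounds for 10 min at room temperature, and read for fluorescence (ex 380 nm, em 535 nm). Competitive displacement was fitted with a four-parameter Hill equation.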
A549 tox: Nrf2 qHTS screen for inhibitors: counterscreen for cytotoxicity | A549 ARE-Fluc cells, CellTiter-Fluor viability, 18-24 h | Potency, µM (doses to about 46 µM), without a hit: at the top dose activity change, negative = cytotoxicity, hits mostly inhibitors | hit rate 0.16% among 390,000; further: potency means the concentration at half of the fitted maximal effect; on the % scale 0 is the no-effect control and ±100 the full control effect
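Cytotoxicity counterscreen: CellTiter-Fluor fluorescence was measured in A549 ARE_Fluc cells after 18-24 h of compound exposure in a concentration series. The subsequent BugLite luminescent read reports ARE-luciferase activity.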
Giardia killer: Small Molecules that selectively kill Giardia lamblia: qHTS. Giardia lamblia trophozoite viability. activity change, % at 7.66 µM, hits read low. hit rate 0.15% among 340,000; in the data active means activity change below about -80%; inconclusive means between about -30% and that limit;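 further: parasites exposed to compound for two days anaerobically before the ATP read; on the % scale 0 is the no-effect control and ±100 the full control effect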
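Viability, read as ATP luminescence: trophozoites at 100 cells/well, compound added, 48 hrs anaerobic at 37 deg C, then 15-30 min room-temperature development before reading.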
Nrf2 ARE act: qHTS of Nrf2 Activators. hit rate 0.31% among 410,000. AREc32 ARE-luciferase reporter (MCF7-derived line), luminescence, 24 h. Potency, µM (top dose mostly 46.1 µM), for inactives: top-dose activation, hits mostly activators; further: potency means the concentration at half of the fitted maximal effect; % of control where 0% means no effect; nearly all actives have a fitted effect of over 65% in size
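Cells of the AREc32 ARE-luciferase line are plated in OPTI-MEM containing 5% FBS and left overnight at 37 deg C. Compounds are pinned in, incubation continues 24 hr, and firefly luciferase signal is then measured.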
Active calls of the source: *; u = inconclusive; x = no result given; [ ] = remark or other dose. A selection: hits, their analogues and other compounds. The true share with any hit is near 2.3%. Unless noted, the call rests on the fitted dose curve; in most records, active means well fitted curve in the direction sought with a large enough effect; inconclusive means small, poorly fitted or top-dose-only effect, or another doubt; inactive means no such curve, though single readings can be large; an effect the other way counts as inactive or inconclusive.

SMILES | IDH1 R132H inh | Nrf2 inh | Apoferritin bind | A549 tox | Giardia killer | Nrf2 ARE act
COc1ccc(N(CC(=O)Nc2cccc(Cl)c2C)S(=O)(=O)c2c(C)nn(C)c2C)cc1 | 7% | -4% | -3% | 0% | x | 0%
COC(=O)c1ccc(C(NC(=O)OCc2ccccc2)/C(C)=C/[C@@H](C)C(=O)Nc2ccc(OC)cc2)cc1 (some centres not stated) | x | x | 0% | x | x | x
CCOc1ccc(N(C)S(=O)(=O)c2ccc(C)c(C(=O)NCc3cccs3)c2)cc1 | -2% | 16µM* | x | -5% | -5 | 0%
O=C1/C(=C\c2cc(Cl)c(O)c(Cl)c2)SC(=S)N1Cc1ccccc1 | -24% | 18µM* | 3% | -24% | -5 | 0%
CCc1ccc(NC(=O)CSc2nccn2C2CCCC2)cc1 | -8% | x | -11% | 8% | x | 6%
Cc1nnc(NC(=O)c2sc3ccccc3c2Cl)s1 | 24% | u | -16% | -19% | -84* | 0%
CCOc1ccc(S(=O)(=O)Nc2nc3ccccc3nc2Cl)cc1 | -5% | u | -1% | 0% | -19 | 2%
COc1ccc(CC(=O)Nc2cccc(-c3ccc4nncn4n3)c2)cc1OC | 3% | 21µM* | -5% | u | 17 | 4%
CCCCOCCCNC(=S)Nc1ccc(S(=O)(=O)N2CCOCC2)cc1 | -1% | -27% | 6% | 3% | 0 | 2%
Cc1[nH]nc2c1C1(C(=O)N(Cc3ccc(Cl)cc3)c3ccccc31)C(C#N)=C(N)O2 (configuration not stated) | -9% | 21µM* | -6% | -6% | 1 | 0%
COCC#Cc1ccc2c(c1)O[C@@H](CN(C)C(=O)Nc1ccc(OC)cc1)[C@H](C)CN([C@H](C)CO)S2(=O)=O | 8% | x | x | x | x | 0%
CCCCn1nc(NC(=O)c2cccs2)c2cc3ccccc3nc21 | 2% | 12µM* | -8% | -18% | 2 | 0%
COc1cc(N(C)C)cc(CN(C)CCc2ccc([N+](=O)[O-])cc2)c1O | x | x | -20% | x | x | x
COc1ccc(S(=O)(=O)N2CCCC(C(=O)NC3CC3)C2)cc1OC (configuration not stated) | -15% | -1% | x | 2% | -24 | 0%
COc1ccc(-n2nc(C(=O)N(C)c3cc(C)ccc3C)c3c4ccccc4n(C)c3c2=O)cc1Cl | -1% | -10% | -1% | 2% | x | -1%
O=C(NC12CC3CC(CC(C3)C1)C2)c1ccc(Br)o1 | -2% | -20% | u | 2% | 7 | 19%
CCc1ccc(NC(=O)CSC2=Nc3ccccc3C3=NC(CCC(=O)NCc4ccccc4OC)C(=O)N23)cc1 (configuration not stated) | -6% | x | -8% | -10% | x | 5%
CC(C)(C)c1ccc(C(=O)NCCCNC(=O)c2cccnc2)cc1 | -3% | 8.2µM* | 3% | -3% | -11 | -1%
N#CC1=C(N)C2=CCCC[C@H]2[C@H](c2ccc(Br)cc2)C1(C#N)C#N | u | 0% | -1% | -6% | 2 | u
CCOc1ccc(NS(=O)(=O)c2cc(OC)ccc2OC)cc1 | 3% | -12% | -9% | -3% | -9 | 0%
COc1cc(O)ccc1-c1nc2ccc(Br)cn2c1Nc1ccccc1C | u | -12% | -10% | -12% | x | -6%
Cc1cc(C)c(C)c(S(=O)(=O)NCc2ccncc2)c1C | 5% | 13µM* | 2% | -18% | -6 | 0%
CC1CCc2c(nc3ncnn3c2NCCc2ccccc2F)C1 (configuration not stated) | 2% | 3.3µM* | -11% | u | -10 | 0%
Cc1cc(C(=O)COc2ccccc2C(N)=O)c(C)n1CC1CCCO1 (configuration not stated) | 15% | 4.6µM* | -6% | -14% | -11 | 1%
Cc1cccc(C)c1NC(=O)C(c1ccccc1)N(C)CCc1ccccc1 (configuration not stated) | x | x | x | x | x | 0%
SMILES | IDH1 R132H inh | Nrf2 inh | Apoferritin bind | A549 tox | Giardia killer | Nrf2 ARE act
CC1CCN(CC(CS(=O)(=O)c2ccc([N+](=O)[O-])cc2)N2CCC(C)CC2)CC1 (configuration not stated) | -6% | 23µM* | -5% | u | -22 | 3%
CCc1ccc(CNC(=O)Cn2nc(-c3ccc(C)cc3)ccc2=O)cc1 | 4% | x | 10µM* | 3% | x | 5%
COc1ccc2sc3ccccc3c(=O)c2c1OC | 7% | u | -11% | -7% | -6 | 11µM*
COc1ccc(OC(=O)N(C)C[C@@H]2OCc3cn(nn3)CCCC(=O)N([C@@H](C)CO)C[C@H]2C)cc1 | 13% | x | x | x | x | 0%
CC1(C)CC(=O)C2=C(C1)N=C1c3ccccc3C(=O)C1C2c1ccc(Cl)cc1 (configuration not stated) | 1% | 26µM* | -11% | 26µM* | -13 | 0%
CCC(=O)N1CCC1(C)C(=O)Nc1cccc2c1CCCC2 (configuration not stated) | x | x | x | x | x | 0%
Cc1cccc(NC(=O)COc2ccc(-c3nn(C)c(=O)c4ccccc34)cc2)c1 | -2% | 23µM* | -15% | u | -26 | -3%
N#C/C(=C/c1ccccc1[N+](=O)[O-])c1nc(C2CC2)cs1 | 0% | u | u | -1% | u | 11µM*
O=c1[nH]c(CN2CCN(S(=O)(=O)/C=C/c3ccccc3)CC2)nc2cc(Cl)ccc12 | 2% | 16µM* | 1% | -20% | 4 | 0%
COC(=O)/C=C/c1ccsc1NC(C)=O | 6% | 18% | -9% | 1% | -14 | 13µM*
Cc1ccccc1CN1C(=O)c2ccccc2S(=O)c2ccc(C(=O)NCc3ccc(Cl)cc3)cc21 (configuration not stated) | 5% | x | 2% | 2% | x | 0%
CC(=O)N1c2ccc(S(=O)(=O)NCCC(=O)Nc3ccc(Cl)cc3)cc2CC1C (configuration not stated) | -5% | x | x | x | x | 2%
CCN(CC)S(=O)(=O)c1cccc(NC(=O)CSc2nc3ccccc3[nH]2)c1 | 0% | -7% | -20% | 5% | -10 | -1%
C[N+]1(C)CC2=Cc3ccccc3CC2C1 (configuration not stated) | -1% | u | -3% | -10% | -11 | 0%
Cc1ccc(-n2[nH]c(C)c(/C=N/Nc3ccc([N+](=O)[O-])cc3[N+](=O)[O-])c2=O)cc1C | 3% | u | -1% | 16µM* | -2 | 6%
CC(/C=C1\SC(=O)N(CCCC(=O)O)C1=O)=C\c1ccccc1 | 8% | 2.3µM* | -1% | -1% | -2 | -3%
CCOc1cc(Cl)c(S(=O)(=O)NCCCn2ccnc2)cc1Cl | 7% | 16µM* | u | -9% | 2 | 0%
